From PubChem BioAssay
Inconclusive results are not listed. Calls of active or inactive are those of the source.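 The calls were made as follows, unless noted: active = normalized viability below 100% at a tested concentration; inactive = the rest.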

What was measured:
[1] = growth inhibition of DIPG glioma cells, dose response, cell-based, SU-DIPG-XVII, MIPE5.0, CellTiter-Glo, qHTS (AID 1347060; cut-off not given, nearly all actives have AC50 up to about 26 µM;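 also: cells exposed to compound for 48 hours before viability readout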); settings: SU-DIPG-XVII viability, CellTiter-Glo ATP luminescence
[2] = growth inhibition of DIPG glioma cells, dose response, cell-based, SU-DIPG-XIII, MIPE4.0, CellTiter-Glo, qHTS (AID 1347061; cut-off not given, nearly all actives have AC50 up to about 37 µM;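 also: cells exposed to compound for 48 hours before readout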); settings: SU-DIPG-XIII viability, CellTiter-Glo ATP luminescence
[3] = growth inhibition of DIPG glioma cells, dose response, cell-based, JHH-DIPG-1, MIPE4.0, CellTiter-Glo, qHTS (AID 1347062; cut-off not given, nearly all actives have AC50 up to about 27 µM;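 also: cells exposed to compound for two days before readout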); settings: JHH-DIPG-1 viability, CellTiter-Glo ATP luminescence
[4] = growth inhibition of DIPG glioma cells, dose response, cell-based, SU-DIPG-IV, MIPE4.0, CellTiter-Glo, qHTS (AID 1347063; cut-off not given, nearly all actives have AC50 up to about 30 µM;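 also: compound exposure lasted 48 hours before the viability readout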); settings: SU-DIPG-IV viability, CellTiter-Glo ATP luminescence
[5] = growth inhibition of DIPG glioma cells, dose response, cell-based, SU-DIPG-XIII, MIPE5.0, CellTiter-Glo, qHTS (AID 1347064; cut-off not given, nearly all actives have AC50 up to about 23 µM;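 also: cells exposed to compound for 48 hours before the viability read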); settings: SU-DIPG-XIII viability, CellTiter-Glo ATP luminescence
[6] = viability loss in pontine glioma line – cell-based, SU-DIPG-XXV, MIPE5.0, CellTiter-Glo, qHTS, dose response (AID 1347065; cut-off not given, nearly all actives have AC50 up to about 26 µM;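 also: cells exposed to compound for 48 hours before ATP readout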); settings: CellTiter-Glo ATP luminescence
[7] = SU-DIPG-VI glioma cell viability, MIPE4.0 library, CellTiter-Glo luminescence, qHTS (AID 1347066; cut-off not given, nearly all actives have AC50 up to about 30 µM;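 also: cells exposed to compound for 48 hours before readout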); settings: CellTiter-Glo ATP luminescence
[8] = JHH-DIPG-1 glioma cell viability, MIPE5.0 library, CellTiter-Glo luminescence, qHTS (AID 1347067; cut-off not given, nearly all actives have AC50 up to about 26 µM;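 also: cells exposed to compound for 48 hours before readout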); settings: JHH-DIPG-1 glioma viability, CellTiter-Glo ATP luminescence
[9] = SU-DIPG-XXV glioma cell viability, MIPE5.0 library, qHTS (AID 1347068; cut-off not given, nearly all actives have IC50 up to about 30 µM;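 also: cells exposed to compound for 48 hours before viability readout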)
[10] = modifiers of HSF1 nuclear foci, imaging, Selleck Cancer Library (AID 1347162; in the data active = plate-normalised HSF1 focus index below about 0.46); settings: human cells, at 10 µM; SSMD: measured here: HSF1 foci SSMD mean; cell count: measured here: cell number; plate-normalised HSF1 focus index: stronger effect = lower value
[11] = ovarian cancer cell viability with rucaparib, profiling panel, oncology-focused library, rucaparib conditional (AID 1508598); settings: patient-derived ovarian cancer cells, CellTiter-Glo viability, 144 h, stronger effect = lower value

CC1(C)OC2=C(C(=O)c3ccccc3C2=O)[C@H](NCc2ccccc2)[C@@H]1O
0.824: SSMD [10]
active: AC50 [1] 6.61 µM | AC50 [2] 5.9 µM | AC50 [3] 2.35 µM | AC50 [4] 5.9 µM | AC50 [5] 2.95 µM | AC50 [6] 3.72 µM | AC50 [7] 2.64 µM | AC50 [8] 3.32 µM | IC50 [9] 8.33 µM
inactive: plate-normalised HSF1 focus index [10] 1.05
7240: cell count [10]

NC(=O)Nc1cc(-c2cccc(F)c2)sc1C(=O)N[C@H]1CCCNC1
inactive: plate-normalised HSF1 focus index [10] 0.95 | viability ([11]; at 0.000305 µM, OCI-C5x cells, with rucaparib 10 µM, 100% = cells with rucaparib alone) 130% | viability ([11]; at 0.00122 µM, OCI-C5x cells, with rucaparib 10 µM, 100% = cells with rucaparib alone) 134% | viability ([11]; at 0.00488 µM, OCI-C5x cells, with rucaparib 10 µM, 100% = cells with rucaparib alone) 117% | viability ([11]; at 0.0195 µM, OCI-C5x cells, with rucaparib 10 µM, 100% = cells with rucaparib alone) 108%
-1.43: SSMD [10]
7360: cell count [10]
active: AC50 [1] 1.48 µM | AC50 [2] 20.9 µM | AC50 [3] 0.526 µM | AC50 [4] 5.9 µM | AC50 [5] 2.09 µM | AC50 [6] 1.18 µM | AC50 [7] 18.7 µM | AC50 [8] 3.32 µM | IC50 [9] 2.95 µM | viability ([11]; at 0.000305 µM, OCI-C5x cells, without rucaparib) 94.3% | viability ([11]; at 0.000305 µM, OCI-P5x cells, with rucaparib 20 µM, 100% = cells with rucaparib alone) 76% | viability ([11]; at 0.000305 µM, OCI-P5x cells, without rucaparib) 79.5% | viability ([11]; at 0.00122 µM, OCI-C5x cells, without rucaparib) 97.4% | viability ([11]; at 0.00122 µM, OCI-P5x cells, with rucaparib 20 µM, 100% = cells with rucaparib alone) 73.7% | viability ([11]; at 0.00122 µM, OCI-P5x cells, without rucaparib) 86.4% | viability ([11]; at 0.00488 µM, OCI-C5x cells, without rucaparib) 97.4% | viability ([11]; at 0.00488 µM, OCI-P5x cells, with rucaparib 20 µM, 100% = cells with rucaparib alone) 56.6% | viability ([11]; at 0.00488 µM, OCI-P5x cells, without rucaparib) 87.5% | viability ([11]; at 0.0195 µM, OCI-C5x cells, without rucaparib) 81.6% | viability ([11]; at 0.0195 µM, OCI-P5x cells, with rucaparib 20 µM, 100% = cells with rucaparib alone) 55.1% | viability ([11]; at 0.0195 µM, OCI-P5x cells, without rucaparib) 90.2% | viability ([11]; at 0.0781 µM, OCI-C5x cells, with rucaparib 10 µM, 100% = cells with rucaparib alone) 81.1% | viability ([11]; at 0.0781 µM, OCI-C5x cells, without rucaparib) 53.1% | viability ([11]; at 0.0781 µM, OCI-P5x cells, with rucaparib 20 µM, 100% = cells with rucaparib alone) 44.5% | viability ([11]; at 0.0781 µM, OCI-P5x cells, without rucaparib) 73.5% | viability ([11]; at 0.313 µM, OCI-C5x cells, with rucaparib 10 µM, 100% = cells with rucaparib alone) 48% | viability ([11]; at 0.313 µM, OCI-C5x cells, without rucaparib) 30.6% | viability ([11]; at 0.313 µM, OCI-P5x cells, with rucaparib 20 µM, 100% = cells with rucaparib alone) 26% | viability ([11]; at 0.313 µM, OCI-P5x cells, without rucaparib) 21.6% | viability ([11]; at 1.25 µM, OCI-C5x cells, with rucaparib 10 µM, 100% = cells with rucaparib alone) 33.5% | viability ([11]; at 1.25 µM, OCI-C5x cells, without rucaparib) 20% | viability ([11]; at 1.25 µM, OCI-P5x cells, with rucaparib 20 µM, 100% = cells with rucaparib alone) 13.7% | viability ([11]; at 1.25 µM, OCI-P5x cells, without rucaparib) 9.05% | viability ([11]; at 5 µM, OCI-C5x cells, with rucaparib 10 µM, 100% = cells with rucaparib alone) 13% | viability ([11]; at 5 µM, OCI-C5x cells, without rucaparib) 8.94% | viability ([11]; at 5 µM, OCI-P5x cells, with rucaparib 20 µM, 100% = cells with rucaparib alone) 6.86% | viability ([11]; at 5 µM, OCI-P5x cells, without rucaparib) 3.71%
